CFTR F508del cor: correctors of CFTR F508del function in bronchial epithelial cells; CFBE cells, YFP halide quenching; stimulated with forskolin plus potentiator P3; % fluorescence drop versus neutral controls; activity (quench increase), % at 7.58 µM; 0.36% of 350,000 active;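 active = mean added fluorescence quench of at least 8% versus neutral control, with both replicates also reaching 8%; inconclusive = only one of the mean or replicate conditions met; inactive = mean below 8% and not both replicates reaching 8%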;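 note: cells transiently co-express mutant CFTR-F508del with the halide-sensitive YFP; corrector assay measuring rescue of mutant channel to the surface after 24 h compound exposure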
EWS-Fli block: blocks EWS/Fli oncoprotein-driven transcription | 0.67% of 350,000 active | AID 651661 | inhibition, % at 12.6 µM | A673 NR0B1-luciferase reporter, viability-normalised;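 active = mean inhibition of at least 50% after viability correction, with every replicate also passing that limit; inconclusive = mean reaches 50% but only one of two replicates passes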;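 note: firefly luciferase signal divided by Alamar Blue viability fluorescence both relative to DMSO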
PGC1a acetyl inh: modulators of PGC1a acetylation. U2OS PGC1a acetylation, AlphaScreen anti-acetyl-lysine; with virally co-expressed GCN5 acetyltransferase. inhibition, % at 15.6 µM. 0.17% of 350,000 active;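 active = every replicate shows inhibition of at least 40%; inconclusive = mean inhibition at least 40% but some replicate below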;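 note: 0% = neutral control wells and 100% = positive control wells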
Env fusion inh: blocks HIV Env-driven cell-cell fusion | AID 651610 | inhibition, % at 12.3 µM | 1.1% of 360,000 active | HeLa-JRFL Env/CEM21 cell fusion, luciferase;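 active = mean replicate inhibition score of at least 50 and every replicate individually at or above 50; inconclusive = only one of the two criteria met; inactive = mean below 50 and not all replicates reaching 50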;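 note: 0% = plate neutral controls and 100% = maraviroc near 300 nM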
GSIS activator: primary screen for activators of insulin secretion dependent on glucose, INS-1E cells, GLuc reporter luminescence | activation, % at 16.6 µM | 0.61% of 370,000 active | INS-1E GLuc reporter insulin secretion, 2-3 h | AID 743287;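 active = lowest replicate activation of at least 40%, so every replicate reaches that level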;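 note: 0% = median of neutral control wells and 100% = median of IBMX positive control wells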
PAX8 reporter: inhibitors of PAX8 transcriptional activity in RMG-I cells | RMG-I TPO-luciferase reporter, SteadyGlo, 24 h | inhibition, % at 12.6 µM | 1.2% of 360,000 active | AID 652154;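 active = mean replicate inhibition at least 60% with every replicate also reaching 60%; inconclusive = only one of the two criteria is met; inactive = mean below 60% and not all replicates reaching 60%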;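 note: luciferase light reporting Pax8 driven TPO promoter activity; plate controls were median of neutral control wells for no effect and mitoxantrone controls for full effect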
* = called active by the depositor; ! = not confirmed by another sample; [ ] = dose if it differs, or a comment. This is a sample that favours compounds with a hit; in the whole collection about 2.7% have one here.

Screening COc1ccc2c3c(n(C)c2c1)[C@@H](CO)N(C(=O)CN1CCOCC1)CC31CN(C(=O)C2CC2)C1 returned CFTR F508del cor -0.8, EWS-Fli block 14.9, PGC1a acetyl inh 5.1 and GSIS activator 5.3.
Screening CC1(C)CC2CC(C)(CN2S(=O)(=O)c2ccc(C(=O)Nc3ccc(Cl)c(S(=O)(=O)N4CCOCC4)c3)cc2)C1 (configuration not stated) returned PGC1a acetyl inh -14.1.
For CO[C@H]1CN(C)C(=O)c2cc(NS(C)(=O)=O)ccc2OC[C@H](C)N(Cc2cncnc2)C[C@@H]1C the results were CFTR F508del cor 0.5, EWS-Fli block 6.7, PGC1a acetyl inh 6.7, Env fusion inh -7.6[16.7 µM], GSIS activator 12.8 and PAX8 reporter -18.8.
`O=C1N/C(=N\S(=O)(=O)Cc2ccccc2)S/C1=C/c1cccc([N+](=O)[O-])c1` gave CFTR F508del cor 0.1, EWS-Fli block -3.6, PGC1a acetyl inh -1.9, Env fusion inh 3.2, GSIS activator -44.0 and PAX8 reporter -5.5.
COCCCN=C1NN=C(c2cc(C)n(Cc3ccccc3Cl)c2C)CS1 was read as CFTR F508del cor 9.1*, EWS-Fli block 45.9, PGC1a acetyl inh 11.1, Env fusion inh -338.6, GSIS activator 5.3 and PAX8 reporter -0.9.
CCCCN(Cc1ccccc1)S(=O)(=O)c1cc(Br)cc2c1N(C(C)=O)C(C)C2 (configuration not stated) was read as PGC1a acetyl inh 4.8 and Env fusion inh 63.1*.
Screening N#CCCn1cc(/C=C(\C#N)c2nc3ccccc3s2)c(-c2ccc(F)cc2)n1 returned PGC1a acetyl inh -7.5, Env fusion inh -71.5, GSIS activator 50.1* and PAX8 reporter -4.9.
For COc1ccc(CN(C)C[C@@H]2OCCCC[C@H](C)Oc3ccc(NC(=O)Nc4ccc(OC)cc4)cc3C(=O)N([C@@H](C)CO)C[C@@H]2C)cc1 the results were CFTR F508del cor -0.8, EWS-Fli block 4.6, PGC1a acetyl inh -19.3, Env fusion inh 64.4*[16.7 µM], GSIS activator -32.6 and PAX8 reporter -7.2.
CCCCCCCCN1C(=O)[C@H](CC(=O)NCc2ccc(OC)c(OC)c2)C[C@@]2(C(=O)OCC)CCCC=C12 was read as CFTR F508del cor -1.2, EWS-Fli block -0.9, Env fusion inh 69.7*, GSIS activator 16.8 and PAX8 reporter 35.2.
Screening C[C@@H]1CN([C@H](C)CO)C(=O)c2cc(NC(=O)c3ccncc3)ccc2O[C@@H]1CN(C)Cc1ccc(-c2ccccc2)cc1 returned CFTR F508del cor -0.1, EWS-Fli block 24.8, PGC1a acetyl inh -6.4, GSIS activator 5.4 and PAX8 reporter 19.0.
For O=C(C[C@H]1C[C@@H]2c3cc(NC(=O)C4CCOCC4)ccc3O[C@@H]2[C@@H](CO)O1)NCCc1ccccc1 the results were CFTR F508del cor -1.7, EWS-Fli block 6.6, PGC1a acetyl inh 2.7, GSIS activator -0.1 and PAX8 reporter 6.3.
`C[C@@H]1CN([C@H](C)CO)S(=O)(=O)c2ccc(-c3cccc(F)c3)cc2O[C@@H]1CN(C)S(=O)(=O)c1ccccc1` gave CFTR F508del cor -0.9, EWS-Fli block 12.9, PGC1a acetyl inh -1.7, Env fusion inh 107.0*[16.7 µM] and GSIS activator -11.6.
C[C@@H]1CCCCO[C@H](CN(C)Cc2ccc(C(=O)O)cc2)[C@H](C)CN([C@H](C)CO)C(=O)c2cc(NC(=O)Nc3ccc(C(F)(F)F)cc3)ccc2O1 was read as CFTR F508del cor -0.9, EWS-Fli block -4.7, PGC1a acetyl inh 10.7, Env fusion inh 13.7[16.7 µM], GSIS activator 0.1 and PAX8 reporter -4.4.
`O=C(NCc1nc2ccccc2[nH]1)C1=C[C@@H](c2ccc(Br)cc2)C[C@@H](OCc2ccc(CO)cc2)O1` gave CFTR F508del cor 0.4, EWS-Fli block 14.5, PGC1a acetyl inh 6.1, Env fusion inh -10.6, GSIS activator 0.8 and PAX8 reporter 84.6*!.
For Cc1ccc(S(=O)(=O)N[C@@H]2CCCN(Cc3cccc(OCCO)c3)C2)cc1 the results were CFTR F508del cor 3.3, EWS-Fli block 5.8, PGC1a acetyl inh -45.3 and Env fusion inh -21.4[16.7 µM].
For Cc1ccc(S(=O)(=O)N(C)C[C@H]2OCCCC[C@H](C)Oc3ccc(NS(=O)(=O)c4ccc(F)cc4)cc3C(=O)N([C@@H](C)CO)C[C@@H]2C)cc1 the results were CFTR F508del cor 3.5, EWS-Fli block 26.1, PGC1a acetyl inh -11.5, Env fusion inh -23.5[16.7 µM], GSIS activator -10.6 and PAX8 reporter 71.8*.
`NS(=O)(=O)c1ccc(N=Nc2ccc(O)c3ncccc23)cc1` gave CFTR F508del cor 2.7, EWS-Fli block 24.0, Env fusion inh 61.1*, GSIS activator 0.3 and PAX8 reporter 59.9.
CC(C)OCCCNc1ncnc2c1[nH]c1ccccc12 was read as PGC1a acetyl inh -1.1, Env fusion inh 77.9* and GSIS activator -25.3.
Screening C[C@@H]1CN([C@@H](C)CO)C(=O)c2cc(NC(=O)C3CC3)ccc2O[C@@H]1CN(C)Cc1ccc(Cl)c(Cl)c1 returned CFTR F508del cor -4.5, EWS-Fli block 56.5*!, PGC1a acetyl inh -9.3, Env fusion inh -183.2, GSIS activator -24.1 and PAX8 reporter 18.4.
`Cc1ccc(S(=O)(=O)Nc2ccccc2-c2ccccc2NS(=O)(=O)c2ccc(C)cc2)cc1` gave PGC1a acetyl inh -2.1.
For CN1c2ccc(-c3ccc(F)cc3)cc2[C@@H]2[C@@H](CCN2C(=O)CC2CC2)[C@H]1CO the results were GSIS activator 7.2.
